Screening data deposited in PubChem BioAssay by National Center for Advancing Translational Sciences (NCATS).
DT40 TDP1 no CPT: qHTS for Inhibitors of human tyrosyl-DNA phosphodiesterase 1 (TDP1): qHTS in cells in absence of CPT | DT40 Tdp1-/- hTDP1 cells, no CPT, ATP luminescence, 48 h | Potency, µM (highest dose often 46.2 µM), without a hit: at the top dose activity change, negative = growth inhibition, usual class: inhibitors | 420,000 compounds, 15% hits; further: potency means the concentration at half of the fitted maximal effect; on the % scale 0 is the no-effect control and ±100 the full control effect; nearly all actives have a fitted effect of over 55% in size
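DT40 Tdp1-/-;hTDP1 cells, no CPT (DMSO vehicle only), 400 cells/well; compounds pin-transferred; ≥48 hr, 37 °C; CellTiter-Glo 30 min RT dark, luminescence read.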
IL-1B inflam inh: blocks inflammasome-driven IL-1 beta release; 360,000 compounds, 4.7% hits; THP-1 LPS/ATP IL-1B secretion, AlphaLISA, 16 h; active compounds read low; activity change, % at 57.5 µM; in the data active means activity change below about -50%; inconclusive means mostly about -30% to -49%; further: on the % scale 0 is the no-effect control and ±100 the full control effect
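Secreted IL-1B measured by AlphaLISA bead assay after 16 h compound exposure of THP-1 cells; compounds (final up to 57.5 uM) added 1 h before LPS (250 ng/mL) and ATP (1.25 mM) stimulation; lower signal means less secretion.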
TGFb inhibitor: TGF-b pathway inhibition; HepG2 CAGA-GFP TGF-b/SMAD3 reporter, GFP fluorescence, 18 h; TGF-beta stimulated, 500 pg/mL final; Potency, µM (titrated, usually from 46.1 µM), for the others: top-dose activity, negative = inhibition, hits mostly inhibitors; 410,000 compounds, 1.2% hits; further: potency means the concentration at half of the fitted maximal effect; on the % scale 0 is the no-effect control and ±100 the full control effect; nearly all actives have a fitted effect of over 65% in size
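Inhibition of TGF-beta-driven CAGA-GFP reporter expression in HEPG2 cells is measured by cellular GFP fluorescence after 18 h stimulation with 500 pg/mL recombinant TGF-beta in 1% FBS medium at 37 degrees C.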
TDP1 block: inhibitors of human tyrosyl-DNA phosphodiesterase TDP1. Q9NUW8. recombinant TDP1, AlphaScreen DNA substrate cleavage. Potency, µM (doses to about 130 µM), for the others: at the top dose activity change, negative = inhibition, actives largely listed as inhibitors. 350,000 compounds, 0.28% hits; further: potency means the concentration at half of the fitted maximal effect; on the % scale 0 is the no-effect control and ±100 the full control effect; nearly all actives have a fitted effect of over 40% in size
Target sequence (Q9NUW8 whole entry, looked up): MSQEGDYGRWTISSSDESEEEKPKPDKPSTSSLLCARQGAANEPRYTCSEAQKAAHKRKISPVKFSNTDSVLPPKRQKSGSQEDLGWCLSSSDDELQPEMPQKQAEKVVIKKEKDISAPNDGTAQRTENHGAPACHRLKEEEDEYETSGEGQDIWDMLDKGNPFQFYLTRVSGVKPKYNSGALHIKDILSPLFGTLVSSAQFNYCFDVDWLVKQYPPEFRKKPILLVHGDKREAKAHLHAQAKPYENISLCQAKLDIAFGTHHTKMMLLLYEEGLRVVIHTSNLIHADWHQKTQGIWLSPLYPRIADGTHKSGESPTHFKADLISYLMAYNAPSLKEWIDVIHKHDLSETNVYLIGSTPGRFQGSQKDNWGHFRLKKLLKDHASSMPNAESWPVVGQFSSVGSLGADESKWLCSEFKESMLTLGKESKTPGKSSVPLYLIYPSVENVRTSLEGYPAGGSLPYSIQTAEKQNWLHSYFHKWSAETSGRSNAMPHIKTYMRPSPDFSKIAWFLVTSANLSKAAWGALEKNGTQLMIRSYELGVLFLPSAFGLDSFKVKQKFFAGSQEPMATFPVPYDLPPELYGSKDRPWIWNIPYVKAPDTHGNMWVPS
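Enzyme-compound mixtures sat 15 min at room temperature, followed by a 5 min reaction with 15 nM final substrate and 10 min with AlphaScreen beads. Recombinant human Tdp1 was used at 1 nM final.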
HepG2 viability: counter-screen for TGF-b inhibitors: cytotoxicity in HepG2 cells | 410,000 compounds, 0.76% hits | Potency, µM (doses to about 46.1 µM), without a hit: top-dose activity change, negative = cytotoxicity, actives largely listed as cytotoxic | HepG2 CAGA-GFP viability, ATP luminescence, 18 h; further: potency means the concentration at half of the fitted maximal effect
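CellTiter-Glo luminescence gave cytotoxicity after 18 hours at 37 degrees C. The cells were HepG2 CAGA-GFP in 1% FBS DMEM, stimulated with 500 pg/mL TGF-beta after compound addition. %Activity was normalised to no-cell wells (complete cell-killing) and DMSO (no toxicity), and curves were fitted and classified.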
DT40 TDP1 CPT: DT40-hTDP1 cell growth loss with CPT. chicken DT40 Tdp1-/-;hTDP1 cells + 20 nM CPT, ATP luminescence, 48 h. Potency, µM (series often up to 46.2 µM), for the others: at the highest dose activity change, negative = growth inhibition, most hits filed as inhibitors. 420,000 compounds, 12% hits. AID 686979; further: potency means the concentration at half of the fitted maximal effect; on the % scale 0 is the no-effect control and ±100 the full control effect; nearly all actives have a fitted effect of over 55% in size
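Cell growth measured by CellTiter-Glo luminescence after a minimum 48 h, 37 C compound exposure with 20 nM CPT in Tdp1-knockout DT40 cells stably expressing hTDP1, seeded 400/well; qHTS titration format.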
* = called active by the depositor; ? = inconclusive; . = no result shown; [ ] = remark or other dose. An excerpt weighted towards active compounds, which were near 19% of everything screened. Unless noted, the call rests on the fitted dose curve; in most records, active means well fitted curve in the direction sought with a large enough effect; inconclusive means small, poorly fitted or top-dose-only effect, or another doubt; inactive means no such curve, though single readings can be large; an effect the other way counts as inactive or inconclusive.

SMILES	DT40 TDP1 no CPT	IL-1B inflam inh	TGFb inhibitor	TDP1 block	HepG2 viability	DT40 TDP1 CPT
COc1cc(CN(C(=O)c2ccccc2)c2ccccn2)cc(OC)c1OC	?	.	-20%	2%	1%	?
COc1ccc(-c2csc(C(O)c3ccc(OC)cc3)n2)cc1 (centres undefined)	?	14	0%	.	-11%	?
CCOc1cc(/C=N/N=C(\N)c2nonc2N)cc(Br)c1OCc1cccc2ccccc12	13µM*	3	?	2%	11µM*	23µM*
Cc1ccc(CN(Cc2ccco2)C(=O)c2ccc(Cl)cc2Cl)cc1	?	.	-39%	2%	-35%	?
CN=c1scc(C)n1/N=C/c1ccc(O)c(O)c1O	18µM*	?	?	-2%	-16%	16µM*
COc1ccc(Nc2nc(N3CCCC3)nc(N3CCOCC3)n2)cc1	.	.	-8%	.	-30%	.
COc1ccccc1C(=O)NCCC(=O)N1CCN(c2cccc(C(F)(F)F)c2)CC1	?	1	-19%	.	-13%	16µM*
CCOC(=O)N1CCN(C(=O)CCN2C(=O)/C(=C\c3ccccc3OC)SC2=S)CC1	23µM*	21	1%	5%	9%	23µM*
COCCn1c(SCc2csc(-c3ccccc3)n2)nc2ccccc21	18µM*	?	-13%	1%	-44%	16µM*
CSc1ccccc1-c1cnc2cccnn12	-28%	-54*	14%	.	-6%	-19%
Cc1ccc(C(=O)CN(CCCC(N)=O)C(=O)c2ccncc2)cc1	8%	24	1%	-3%	-5%	0%
COC(=O)[C@@]1(Cc2ccc(OC)cc2)[C@H]2c3cc(C(=O)N4CCCC4)n(CCc4ccc(O)c(O)c4)c3C[C@H]2CN1C(=O)c1ccccc1	.	.	.	10%	.	.
COc1ccc(-c2cc3nc(C)c(CCC(=O)Nc4cccc(C(F)(F)F)c4)c(C)n3n2)c(OC)c1	-27%	.	?	-5%	-9%	-1%
Cc1cccc(CNC(=O)C2CCN(S(=O)(=O)c3cccc4nonc34)CC2)c1	-7%	.	4%	-2%	1%	-12%
Cc1c(C(=O)NC(=S)NCc2cccnc2)cccc1[N+](=O)[O-]	3%	6	0%	3%	-18%	1%
CCOc1ccc(NC(=O)CC(c2ccccc2)c2ccc(F)cc2)cc1 (centres undefined)	15µM*	5	-1%	-4%	-9%	-15%
Cc1nc(N=Nc2ccc(S(=O)(=O)O)cc2S(=O)(=O)O)c(COP(=O)(O)O)c(C=O)c1O	-9%	.	.	20µM*	.	4%
COC(=O)c1cccc(Nc2c(-c3ccc(OC)cc3)nc3nc[nH]n23)c1	?	.	-1%	6%	-17%	21µM*
Cn1ncc2c(N3CCOCC3)ncnc21	-18%	-11	34%	-3%	-25%	-25%
CC(C)OC(=O)/C=C1\C[C@@H](c2ccccc2C(F)(F)F)O[C@@H](c2ccccc2C(F)(F)F)O1	21µM*	29	.	.	.	?
COc1ccc(OC(=O)C(C)N2C(=O)c3ccccc3C2=O)cc1 (centres undefined)	-18%	19	-12%	.	6%	-17%
CCCCNC(=O)C[C@@H]1C[C@@]2(C(=O)OC)CCCCC=C2N(Cc2ccc3c(c2)OCO3)C1=O	?	-61*	.	.	.	?
O=C(O)[C@H]1[C@H]2C[C@H]3c4[nH]c5ccccc5c4CCN3C[C@@H]2CC[C@@H]1O	13µM*	.	.	11%	.	11µM*
O=C(CC(Sc1ccccc1)c1cccs1)c1ccco1 (centres undefined)	26µM*	-70*	-24%	-3%	-29%	18µM*
CCOC(=O)/C=C1/N(C)c2ccccc2C1(C)C	3%	-10	-3%	-6%	27%	6%
SMILES	DT40 TDP1 no CPT	IL-1B inflam inh	TGFb inhibitor	TDP1 block	HepG2 viability	DT40 TDP1 CPT
CCCNC(=O)c1ccc2c(c1)C1C3CCC(C3)C1C(c1ccccc1)N2 (centres undefined)	?	?	?	9%	-4%	21µM*
COc1ccccc1NC(=O)Cn1c(=O)n(Cc2ccc3c(c2)OCO3)c(=O)c2oc3ccccc3c21	-3%	.	4%	5%	0%	5%
O=C(Nc1cccc(S(=O)(=O)N2CCCC2)c1)[C@@H]1O[C@H](CO)[C@@H](O)[C@H]1O	0%	-76*	24%	.	-1%	5%
COc1cccc(CN2CC34CCC(CC3S2(=O)=O)O4)c1 (centres undefined)	.	.	-2%	4%	1%	.
Clc1cccc(CON/C=N/c2ncnc3sccc23)c1	10µM*	-12	11%	-2%	4%	18µM*
N#Cc1ccccc1S(=O)(=O)N1CCN(c2nc(-c3cccnc3)nc3ccccc23)CC1	?	-6	-1%	1%	-14%	?
CCOC(=O)C1=C(c2cccc(Oc3ccccc3)c2)NC(=S)NC1C (centres undefined)	23µM*	-19	?	7%	-16%	?
Cc1ccc(C)c(S(=O)(=O)N2CCN(c3nc(CN4CCOCC4)nc4sc(C)c(C)c34)CC2)c1	18µM*	-28	-27%	6%	-5%	?
COc1ccc(S(=O)(=O)Nc2cc3c4c(c2)CCN4C(=O)CC3)cc1	1%	30	6%	-1%[0.505 µM]	5%	-18%
O=C(CC1Sc2ccccc2NC1=O)NNc1cccc(Cl)c1Cl (centres undefined)	?	-2	-6%	.	-18%	?
CN(c1cccc(NC(=O)c2ccc(Cl)c(S(=O)(=O)Nc3ccccc3)c2)c1)S(C)(=O)=O	16µM*	-8	-65%	6%	-21%	?
CC(C)[C@H](NS(=O)(=O)c1ccc2c(c1)OCCO2)C(=O)OCC(=O)Nc1ccccc1Cl	-10%	19	0%	2%	2%	-2%
CCc1ccc2c(c1)NC(=O)C2(C)Cc1ccc(Cl)s1 (centres undefined)	?	-8	?	.	-77%	?
Cc1nc(N2CCOCC2)c2c(C(=O)N(C)Cc3ccccc3)c(C)oc2n1	-5%	.	-3%	5%	7%	-3%
O=C1NC2(c3ccccc3)NC(=O)NC2(c2ccccc2)N1 (centres undefined)	2%	-1	16%	.	-4%	5%
